Reference: PubChem BioAssay AID1159580 (chemical genetic matrix, 2015)
Several values for one entry are separate records, joined by “and”; a condition that tells them apart may be missing. Identical values can stand only once. About 2,000 (36%) of roughly 5,500 compounds were called active. About 18% were inconclusive and are not listed. Rule as the data show it: active = normalized growth mostly below about 0.91 (no sharp cut-off); inconclusive = no clear call, values can overlap the other calls; inactive = mostly above about 0.92. The list shows a part of the results.

Assay: chemical genetic growth profiling, strain panel (AID 1159580);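 also: tested at 20 µM; growth read once vehicle control cultures reached saturation at 30 °C; 1 = growth at the plate median or of vehicle wells; lower values mean less growth of the strain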
Conditions: S. cerevisiae deletion strains, growth OD

Measured: normalized growth

CC1(C)S[C@@H]2[C@H](NC(=O)C(C(=O)O)c3ccccc3)C(=O)N2[C@H]1C(=O)O (stereo partly drawn)
inactive: locus YAL021C, strain ccr4, hits give low values 0.979 | locus YAL026C, strain drs2, hits give low values 0.979 | locus YAL030W, strain snc1, hits give low values 0.985 | locus YBL061C, strain skt5, hits give low values 0.959 | locus YBR009C, strain hhf1, hits give low values 0.934 | locus YBR021W, strain FUR4, hits give low values 0.998 | locus YBR023C, strain chs3, hits give low values 0.966 | locus YBR171W, strain sec66, hits give low values 0.948 | locus YBR229C, strain ROT2, hits give low values 0.987 | locus YBR231C, strain swc5, hits give low values 1 | locus YBR279W, strain paf1, hits give low values 0.985 | locus YCL011C, strain gbp2, hits give low values 0.933 | locus YCL016C, strain dcc1, hits give low values 0.938 | locus YCL029C, strain bik1, hits give low values 0.99 | locus YCL061C, strain MRC1, hits give low values 0.976 | locus YCL069W, strain vba3, hits give low values 0.985 | locus YCR088W, strain abp1, hits give low values 0.996 | locus YDL005C, strain med2, hits give low values 0.999 | locus YDL035C, strain GPR1, hits give low values 1.02 | locus YDL040C, strain nat1, hits give low values 0.997 | locus YDL074C, strain BRE1, hits give low values 0.995 | locus YDL101C, strain DUN1, hits give low values 0.982 | locus YDL134C, strain PPH21, hits give low values 0.999 | locus YDL185W, strain tfp1, hits give low values 0.982 | locus YDL192W, strain arf1, hits give low values 0.98 | locus YDR001C, strain nth1, hits give low values 0.98 | locus YDR069C, strain doa4, hits give low values 0.978 | locus YDR101C, strain arx1, hits give low values 0.994 | locus YDR137W, strain rgp1, hits give low values 0.944 | locus YDR159W, strain sac3, hits give low values 1.01 | locus YDR162C, strain NBP2, hits give low values 1.01 | locus YDR195W, strain ref2 0.987 | locus YDR297W, strain sur2, hits give low values 0.969 | locus YDR318W, strain mcm21, hits give low values 0.99 | locus YDR334W, strain swr1, hits give low values 0.926 | locus YDR335W, strain msn5, hits give low values 0.978 | locus YDR388W, hits give low values 0.995 | locus YDR392W, strain spt3, hits give low values 0.895 | locus YDR502C, strain sam2, hits give low values 0.995 | locus YEL003W, strain gim4, hits give low values 0.99 | locus YEL037C, strain rad23, hits give low values 0.977 | locus YEL061C, strain CIN8 (second series), hits give low values 0.989 | locus YEL061C, strain CIN8, hits give low values 1 | locus YER015W, strain faa2, hits give low values 0.986 | locus YER016W, strain bim1, hits give low values 0.962 | locus YER110C, hits give low values 0.979 | locus YER111C, strain swi4, hits give low values 0.979 | locus YER155C, strain BEM2 (second series), hits give low values 1.03 | locus YER155C, strain BEM2, hits give low values 0.991 | locus YER167W, strain BCK2, hits give low values 0.993 | locus YFR010W, strain ubp6, hits give low values 0.962 | locus YGL078C, strain dbp3, hits give low values 0.993 | locus YGL086W, strain mad1, hits give low values 0.989 | locus YGL167C, strain pmr1, hits give low values 0.96 | locus YGL173C, strain kem1, hits give low values 0.96 | locus YGL227W, strain vid30, hits give low values 0.985 | locus YGL240W, strain doc1, hits give low values 1.01 | locus YGL248W, strain PDE1, hits give low values 0.982 | locus YGL253W, strain hxk2, hits give low values 0.982 | locus YGR135W, strain pre9, hits give low values 0.988 | locus YGR252W, strain gcn5, hits give low values 0.981 | locus YHR013C, strain ard1, hits give low values 0.949 | locus YHR027C, strain rpn1, hits give low values 0.945 | locus YHR030C, strain SLT2, hits give low values 0.991 and 1.01 | locus YHR079C, strain IRE1 (second series), hits give low values 0.989 | locus YHR079C, strain IRE1, hits give low values 1.02 | locus YHR094C, strain hxt1, hits give low values 0.984 | locus YHR129C, strain ARP1, hits give low values 0.99 | locus YHR142W, strain chs7, hits give low values 0.934 | locus YHR200W, strain rpn10, hits give low values 0.985 | locus YIL066C, strain RNR3, hits give low values 1.01 | locus YIL073C, strain SPO22, hits give low values 1.03 | locus YIL125W, strain kgd1, hits give low values 0.984 | locus YIR030C, strain dcg1, hits give low values 0.987 | locus YJL092W, strain hpr5, hits give low values 0.968 | locus YJL095W, strain BCK1 (second series), hits give low values 0.975 | locus YJL095W, strain BCK1, hits give low values 0.978 and 1 | locus YJL115W, strain asf1, hits give low values 0.952 | locus YJL129C, strain trk1, hits give low values 0.944 | locus YJL134W, strain LCB3, hits give low values 0.992 | locus YJL154C, strain vps35, hits give low values 0.982 | locus YJL164C, strain tpk1, hits give low values 0.962 | locus YJL166W, strain qcr8, hits give low values 0.977 | locus YJL168C, strain set2, hits give low values 0.984 | locus YJL187C, strain SWE1 (second series), hits give low values 0.988 | locus YJL187C, strain SWE1, hits give low values 0.979 | locus YJR043C, strain POL32, hits give low values 1.01 | locus YJR066W, strain TOR1, hits give low values 0.992
